Source: PubChem BioAssay AID1508600 (Functional Genomics Laboratory (NCATS/FGL), 2020)
Hit rate of the full screen: of about 53,000 sequences, about 3,700 (7%) were called active. The entries come from a sample that favours actives as a whole. Values without a mark were called inactive.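 Rule for the calls: active = gene knockdowns whose robust z-score for IL-1 alpha signal is at least 2 or at most -2, so actives lie on both sides; inactive = the rest.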

Test: Components of the Cytosolic LPS Sensing Pathway: Gene Identification via Genome-wide siRNA Screen
Settings: RAW264.7 macrophages, IL-1a HTRF, actives lie on both sides, screened at 100 nM (by protocol), cells primed 5 h with Pam3CSK4 first
From the text: Non-canonical inflammasome activation by cytosolic LPS is a critical component of the host response to Gram-negative bacterial infection, however we lack a comprehensive understanding of the cellular processes that control this pathway. Here we describe a genome-wide siRNA screen to identify genes regulating the mouse macrophage IL-1 alpha response to cytosolic LPS.
RAW264.7 cells were maintained in complete DMEM media, comprising DMEM with 4.5 g/L glucose, 10% FBS (Gemini Bio-Products, West Sacramento, CA), 2 mM Glutamine (Lonza) and 20 mM HEPES (Lonza), hereafter complete DMEM.
The RNAi screen was conducted in 384-well format using the Ambion Silencer Mouse Genome siRNA Library (#4391425), which consists of three unique, nonoverlapping, nonpooled siRNAs for each of 17,000 gene targets. siRNA reagents ([…]) were stamped into 384-well white flat-bottom microplates (Corning, 3570) using a Velocity11 VPrep liquid handling system (Agilent) integrated into a BioCel robotic platform (Agilent) in columns 1-22, leaving columns 23-24 empty for negative (Ambion, Negative control #1) and positive (mouse Casp4) controls, respectively. The median value of each plate's negative control column was used to normalize sample wells, and the positive control was used to assess transfection efficiency and assay performance.
Lipofectamine RNAiMAX Transfection Reagent ([…]; Invitrogen) was added in […] serum-free, antibiotic-free media to plate wells using a Thermo Scientific Matrix WellMate and Microplate Stacker. Plates were incubated for 45 min at room temperature to allow for the sufficient formation of siRNA-lipid complexes. Cells were seeded at a density of 1x10^4 cells per well in 20 microL media containing 20% (vol/vol) FBS without antibiotics. The final concentration of siRNA in each well was 100 nM. Cells were cultured for 48h at 37 degrees C in 5% CO2 before addition of […] of TLR ligand Pam3CSK4 for 5 hours. The medium was then removed, replaced with […] growth media and cell were transfected with […] of LipidA and TransIT-TKO (Mirus) for 24 hour. At the end of the LipidA treatment, […] of supernatant was transferred to a 384 Greiner Bio-one non-binding low volume plate and […] of IL-1a HTRF reagent (Cisbio, 62MIL1APEH) was added and incubated at room temperature overnight. The plates were read on an EnVision plate reader (PerkinElmer). Cell viability was measured by adding 20ul Cell Titer Glo to the original plate and running a luminescence read on the EnVision. The quantified IL-1a signal for each siRNA gene-targeted well was divided by the median of the negative control wells and multiplied by 100 to achieve a negative control normalized value for each well/siRNA. This normalized value was then used to generate a robust z-score by first taking the log of each value and then by subtracting the median and dividing by the […].

| Sequence | z-score |
| --- | --- |
| GUGCUCUAUGUCUUCACUGTT against Ltb4r2 | -1 |
| CCACCUUGUUGAGUGGCACTT against Smarcd3 | -0.177 |
| CGGAUUCACAAGAACACCUTT against Pramel12 | -0.157 |
| GCCGAUGUCAGUGGUUAAATT against Bmx | 0.198 |
| GGUGGAUACACAGGACAAATT against Invs | 1.58 |
| CCUAUUUGUAGGUGAUGUUTT against B3gnt7 | -0.445 |
| GGAAGAUUUGUUCUAUACUTT against Epgn | 0.593 |
| GAAGGGACUUCAAAGUUGATT against Ndufb10 | 3.3 (active) |
| GGCAGUGGCUUGGAUAAAUTT against Amdhd2 | -0.609 |
| CCGAGCUAGAUCAGCUAUUTT against Mertk | -1.45 |
| GGCCUCUGAGGACAAGUUUTT against Als2cl | 0.0383 |
| GGCUAGAUGACAACCGCAUTT against Flrt1 | 1.13 |
| CUACAGUGGCAAUAAUAUUTT against Rpl30 | 0.425 |
| CGGAGCAUGAGCCAGAUAUTT against Eipr1 | -0.266 |
| GGUGAUUCAGAUAAAAGAGTT against Mbtps1 | 0.265 |
| GGGAGUUCCAAUCAUUCUUTT against 2200002J24Rik | 0.667 |
| GGUUUAGAAUGCAUAACAGTT against Dzank1 | -0.217 |
| CCAUUUUUCCUACGUGGGUTT against Zfand2a | 0.449 |
| GAACAGUCCUUUUAUGGAUTT against Vmn1r33 | 0.38 |
| GCCUUUUCCCGUCUGGAGATT against Glis1 | 0.122 |
| GGAAGUAGGACUAGCCAUCTT against Akr1c6 | 3.37 (active) |
| GGAGAAUGGCCACGUAAAATT against Marcks | 0.294 |
| GGAGCUAUAUUCUCACCCATT against Ptpn1 | -2.06 (active) |
| GGAUUCACGAGCAUAAGCUTT against 1700020D05Rik | -1.31 |
| CCUUGCCAUAAGUGAUUUATT against Npffr2 | 0.876 |
| GCCUAUCAGUAUCAUAGUUTT against Dnajc10 | 0.905 |
| CCCACAGUGCAAAAAUGACTT against Olfr663 | -2.26 (active) |
| GGACUAUUUGCUGAUGGACTT against Trpc6 | 2.74 (active) |
| CCAAUUGGAAUCCCAUUUUTT against Cd47 | -0.273 |
| GGAUCGUGAGCUUCUAUUATT against Gask1a | 0.434 |
